The list is not random: actives were taken first. Their share in the collection is about 1.6%.
VLA-4 inh: inhibition in a human VLA-4 binding assay; VLA-4 expressing cells, ligand binding flow cytometry; inhibition, % (about 7 µM as worked out from the volumes in the protocol); 330,000 tested, 0.2% active; AID 2557; in the data active = inhibition above about 50%
GASC-1 inh: inhibitors of human GASC-1 (JMJD2C) demethylase; GST-JMJD2C(1-420) H3K9me3 demethylation, DELFIA europium; 330,000 tested, 0.069% active; inhibition, % at 2.35 µM; AID 2099;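 active = more than half of a compound's replicate wells show inhibition beyond 50%, single wells judged on their own value; inconclusive = some, but no more than half, of replicates pass 50% inhibition; inactive = no replicate passes 50% inhibition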;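 also: signal counts dimethyl H3K9 product captured on neutravidin plate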
DSG3 Ab inh: inhibitors of pemphigus antibody binding to human desmoglein-3. P32926. DSG3-coupled beads, scFv-anti-DSG3-GFP binding, flow cytometry; active compounds read low. binding (percent of control), % at 10 µM. 310,000 tested, 0.48% active. AID 588358;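 active = binding more than 3 SD below its plate's average and above zero; inconclusive = below that plate limit but binding exactly zero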;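 also: hits lower antibody fragment binding to DSG3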
GRK2 aptamer HTS: human GRK2 inhibition via aptamer displacement; P25098; bead flow cytometry, FAM-aptamer displacement from GRK2; inhibition of aptamer binding, % at 10 µM; 330,000 tested, 0.59% active;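 active = inhibition of aptamer binding above 40%, roughly 3 SD of noise, on plates passing a quality check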;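 also: median bead fluorescence of bound FAM aptamer so fluorescent compounds give negative values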
PREPL inhibitor: inhibits the human prolyl oligopeptidase-like enzyme. 320,000 tested, 0.68% active. AID 2751. Q4J6C6. inhibition, % at 5.96 µM. recombinant PREPL, fluorescence polarization activity-based probe; in the data active = inhibition above about 43%
Target sequence (Q4J6C6 whole entry, looked up): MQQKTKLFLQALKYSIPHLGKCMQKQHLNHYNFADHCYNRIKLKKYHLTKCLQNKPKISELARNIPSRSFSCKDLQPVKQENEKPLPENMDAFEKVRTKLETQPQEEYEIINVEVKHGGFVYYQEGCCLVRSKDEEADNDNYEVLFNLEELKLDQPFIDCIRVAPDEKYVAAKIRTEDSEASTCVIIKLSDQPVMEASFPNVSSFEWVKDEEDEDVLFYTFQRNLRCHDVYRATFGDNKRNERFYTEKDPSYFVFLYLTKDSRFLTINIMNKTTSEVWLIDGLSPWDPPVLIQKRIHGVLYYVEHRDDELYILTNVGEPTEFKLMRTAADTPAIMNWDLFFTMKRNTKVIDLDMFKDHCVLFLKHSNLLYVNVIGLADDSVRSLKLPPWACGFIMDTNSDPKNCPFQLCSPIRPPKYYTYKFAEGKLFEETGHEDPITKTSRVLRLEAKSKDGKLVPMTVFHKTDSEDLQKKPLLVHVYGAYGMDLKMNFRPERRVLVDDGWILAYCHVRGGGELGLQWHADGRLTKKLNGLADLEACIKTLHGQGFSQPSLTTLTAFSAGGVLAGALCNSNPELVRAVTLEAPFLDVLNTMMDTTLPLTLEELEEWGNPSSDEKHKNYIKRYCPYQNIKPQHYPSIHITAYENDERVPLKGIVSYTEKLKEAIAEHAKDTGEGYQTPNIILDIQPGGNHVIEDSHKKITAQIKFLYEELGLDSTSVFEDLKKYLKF
Large screens that a line does not name were inactive; ! = not confirmed by another sample.

N#C/C(=C/c1ccc(-c2cc([N+](=O)[O-])ccc2Cl)o1)C(N)=O	DSG3 Ab inh 75.4
COc1ccc(CN2CCN(CC(O)Cn3c4ccccc4c4ccccc43)CC2)cc1 (stereo not drawn)	none
COc1ccc(CCNC(=O)c2ccccc2)cc1	DSG3 Ab inh 64.8
CC(C)=C1SC(N2CCOCC2)=NC1=O	none
CS(=O)(=O)N1CCC(C(=O)Nc2ccc(Br)cc2F)CC1	none
O=C(COC(=O)CSc1ccc(Cl)cc1)Nc1ccc2[nH]c(=O)[nH]c2c1	DSG3 Ab inh 99
O=C(CN1C(=O)CC(c2ccccc2)S(=O)(=O)c2ccccc21)N1CCOCC1 (stereo not drawn)	none (no result: DSG3 Ab inh)
O=c1cc(-c2ccc(O)c(O)c2)oc2c(C3O[C@H](CO)[C@@H](O)[C@H](O)[C@H]3O)c(O)cc(O)c12 (stereo partly drawn)	GASC-1 inh 64.0
CC(C)CCNc1ncnc2c1nnn2Cc1ccccc1Cl	DSG3 Ab inh 84
CC(C)Oc1ccc(C2CC(=O)N(c3ccccc3)C2=O)cc1 (stereo not drawn)	none
COc1ccccc1CNC(=O)c1cc(-c2ccccc2)nn1CC1CC(c2cccnc2)=NO1 (stereo not drawn)	GASC-1 inh 57
C=CCn1c(O)c(N=Nc2ccccc2C)c2ccccc21	GASC-1 inh 97 (no result: DSG3 Ab inh)
CC(NC(=O)/C(=C/c1ccc2c(c1)OCO2)NC(=O)c1cccc([N+](=O)[O-])c1)C(=O)O (stereo not drawn)	none
S=c1[nH]ncn1/N=C/c1cccs1	none
CC(C)(C)NS(=O)(=O)c1ccc(CCC(=O)Nc2ccc3c(c2)OCO3)cc1	DSG3 Ab inh -0.5
CC(C)(C)c1ccc(S(=O)(=O)N2CCN(CC(=O)N3CC(=O)Nc4ccccc43)CC2)cc1	none
Cc1ccc(CSc2nnc(Nc3ccc(C)cc3)s2)cc1	DSG3 Ab inh 67.1
CSc1ncccc1C(=O)N1CCCC(N2CCN(c3ccccc3C)CC2)C1 (stereo not drawn)	none (no result: VLA-4 inh, GASC-1 inh, GRK2 aptamer HTS, PREPL inhibitor)
CCCc1c(C(=O)N/N=C/c2cccc3ccccc23)nnn1-c1nonc1N	none (no result: DSG3 Ab inh)
CC(=O)NS(=O)(=O)c1ccc(N)cc1	DSG3 Ab inh 24.8!
CCOC(=O)CN1C(=O)N[C@@H](c2cccs2)C(C(=O)OC)=C1C	none
CC[C@]1(C(=O)OC)[C@H]2C(=O)N(C)C(=O)[C@H]2[C@H]2CN=C(SCC3CC3)N21	none (no result: VLA-4 inh, GASC-1 inh, PREPL inhibitor)
CNC(=S)N/N=C/c1ccc(-c2cc([N+](=O)[O-])ccc2Cl)o1	DSG3 Ab inh -11.7
COc1ccc(C(=O)NCc2nnc(SCC(=O)Nc3nc4ccccc4s3)o2)cc1	DSG3 Ab inh 85
O=C(Nc1ccc(N2CCN(C(=O)c3ccccc3)CC2)cc1)c1ccc(Br)o1	none
Cn1cc(/C=N/NC(=O)c2cc3cc(Br)ccc3o2)c2ccccc21	none
Cn1nc(C(C)(C)C)c(NC(=O)c2cccs2)c1C(C)(C)C	none (no result: DSG3 Ab inh)
O=C(C[n+]1ccc(C(=O)N/N=C/c2ccc(OCc3ccccc3)cc2)cc1)c1ccccc1	PREPL inhibitor 50.4
COc1ccc(-c2csc3ncnc(N4CCN(S(=O)(=O)c5ccc(C)cc5)CC4)c23)cc1	DSG3 Ab inh 69
CC(C)(C)c1ccc(C(=O)N2CCN(CCNC(=O)C(=O)NCc3ccc(Cl)cc3)CC2)cc1	DSG3 Ab inh 96
CC(C)Oc1ccc(C2CC(=O)N(c3ccc(N(C)C)cc3)C2=O)cc1 (stereo not drawn)	DSG3 Ab inh 77
Cc1nn(-c2ccccc2)c(N2CCCC2)c1/C=N/NC(=O)c1cc2ccccc2cc1O	GRK2 aptamer HTS 66
CNC[C@@H]1Oc2c(NC(=O)Nc3ccccc3)cccc2C(=O)N([C@@H](C)CO)C[C@H]1C	GASC-1 inh 50.9
O=C(NCc1ccccc1)C1Nc2ccc(OC(F)(F)F)cc2C2C=CCC12 (stereo not drawn)	none
Cc1cc(C)c(N(CC(=O)NC(C)(C)C)C(=O)CNC(=O)c2cccs2)c(C)c1	none (no result: DSG3 Ab inh)
CCN1N=C(c2ccccc2)Cn2c1nc1ccccc12	DSG3 Ab inh inconclusive
NC(=O)NC(=O)CSc1cccc(C(F)(F)F)c1	none
CCN(CC(=O)Nc1c(F)cccc1F)C(=O)c1ccc2c(c1)C(=O)N(c1ccccc1C)C2=O	none (no result: VLA-4 inh, GASC-1 inh, GRK2 aptamer HTS, PREPL inhibitor)
Cc1ccc(CNC(=S)Nc2ccc(C)c([N+](=O)[O-])c2)cc1	GRK2 aptamer HTS 50.0
COc1cc(/C=N/NC(=O)c2ccccc2O)ccc1OCC(=O)Nc1ccccc1	none
CSc1nc(C2CC2)cc(-c2cccs2)c1C#N	DSG3 Ab inh 8.8
Cc1ccc(O)c(NC(=O)CSc2ccc(Cl)cc2)c1	DSG3 Ab inh 3.0
O=C(CCC(=O)Nc1ccc(F)cc1)N/N=C/c1ccccc1	none
CC1(C(=O)N2CCC(CO)(Cc3cccc(C(F)(F)F)c3)CC2)CC1	DSG3 Ab inh 98
CCOC(=O)C1CCCN(CC(=O)Nc2c(C(=O)OC)[nH]c3ccccc23)C1 (stereo not drawn)	none
C#CCOc1ccccc1C(N)=O	none
Cc1cc(C)cc(NC(=O)Cn2ncn3c(cc4ccccc43)c2=O)c1	DSG3 Ab inh 82
CCCC(=O)N/N=C1\CS(=O)(=O)N(C)c2ccsc21	none
CCOC(=O)c1sc2nc3c(SCCC(=O)O)cc(C(=O)c4cc(OC)ccc4O)cn3c(=O)c2c1C	DSG3 Ab inh 55 (no result: VLA-4 inh, GRK2 aptamer HTS, PREPL inhibitor)
COc1ccc(N(C(=O)CNC(=O)c2ccco2)C(C(=O)NC2CCCC2)c2ccncc2)cc1 (stereo not drawn)	none
C[C@H](CO)N1C[C@H](C)[C@@H](CN(C)S(=O)(=O)c2ccccc2)Oc2c(NC(=O)CCC(F)(F)F)cccc2C1=O	GASC-1 inh 52.8
COC(CNc1ncnc2c1cnn2C)OC	none (no result: DSG3 Ab inh)
S=C(NCCc1ccccc1)NC1CCC(NC(=S)NCCc2ccccc2)CC1 (stereo not drawn)	DSG3 Ab inh 70.6
CCOC(=O)[C@H]1[C@H]2COc3ccc(OC)cc3[C@@H]2N2C(=O)CN(C)C(=O)[C@@]12C	none
CCOc1ccc2[nH]c3c(N4CCN(c5ccccn5)CC4)ncnc3c2c1	PREPL inhibitor 68.5
C[C@H](CO)N1C[C@H](C)[C@@H](CN(C)S(=O)(=O)c2cccs2)Oc2c(NC(=O)CCC(F)(F)F)cccc2C1=O	GASC-1 inh 52.1
O=C(COC(=O)/C=C/c1ccc(Br)o1)Nc1ccc2[nH]c(=O)[nH]c2c1	DSG3 Ab inh 57
Cc1c(NS(=O)(=O)c2cccc(C(=O)Nc3ccccc3)c2)c(=O)n(-c2ccccc2)n1C	none (no result: DSG3 Ab inh)
CCSc1nnc(CNC(=O)C23CC4CC(CC(C4)C2)C3)n1C1CCCCC1	none
COc1ccc(C(=O)Nn2c(C)nc3ccccc3c2=O)cc1[N+](=O)[O-]	none
CCCN(CCC)C(=O)CSc1nc2n[nH]c(C)c2c(=N)n1-c1ccc(OC)cc1	none
C/C(=N\NC(=O)c1ccccc1Cl)c1ccccn1	DSG3 Ab inh 61
